# Measurements published in the supplement of paper PMC8728848.
# This excerpt belongs to a sample that is enriched for the strongest signals.
# B1: Cohesin-hDECTIN-1 (Homo sapiens) (protein)
# chain: LDITSHHHHHHDDLDAVRIKVDTVNAKPGDTVRIPVRFSGIPSKGIANCDFVYSYDPNVLEIIEIEPGDIIVDPNPDKSFDTAVYPDRKIIVFLFAEDSGTGAYAITKDGVFATIVAKVKEGAPNGLSVIKFVEVGGFANNDLVEQKTQFFDGGVNVGDTTEPATPTTPVTTPTTTDDLDAASSSPCPPNWIIYEKSCYLFSMSLNSWDGSKRQCWQLGSNLLKIDSSNELGFIVKQVSSQPDNSFWIGLSRPQTEVPWLWEDGSTFSSNLFQIRTTATQENPSPNCVWIHVSVIYDQLCSVPSYSICEKKFM
# Legend:
# Experiment in all cases: glycan array binding signal (z-score within array); higher = stronger binding
# Conditions in all cases: glycan notation: IUPAC condensed, linker removed
# [1] = target: Fuc(a1-2)Gal(b1-3)GalNAc(b1-3)Gal
# Method in brief: (§1)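 Negative Z-scores can be read as non-binding. The Z-score is calculated within each array and then averaged across arrays of one protein sequence at different concentrations or buffers and across linkers. Arrays, 3228 in all, were curated from the Consortium for Functional Glycomics database and kept only where the protein sequence was available.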
# [2] = target: Fuc(a1-2)Gal(b1-4)Glc
# Method in brief: as §1
# [3] = target: Fuc(a1-2)Gal(b1-4)GlcNAc(b1-3)GalNAc
# Method in brief: as §1
# [4] = target: Fuc(a1-2)Gal(b1-4)GlcNAc(b1-6)GalNAc
# Method in brief: as §1
# [5] = target: Fuc(a1-2)Gal6S(b1-3)GlcNAc6S
# Method in brief: as §1
# [6] = target: Fuc(a1-2)[Gal(a1-3)]Gal(b1-4)GlcNAc
# Method in brief: as §1
# [7] = target: Fuc(a1-2)[Gal(a1-3)]Gal(b1-4)GlcNAc(b1-2)Man(a1-3)[Fuc(a1-2)[Gal(a1-3)]Gal(b1-4)GlcNAc(b1-2)Man(a1-6)]Man(b1-4)GlcNAc(b1-4)[Fuc(a1-6)]GlcNAc
# Method in brief: as §1
# [8] = target: Fuc(a1-2)[GalNAc(a1-3)]Gal(b1-3)GalNAc(a1-3)[Fuc(a1-2)]Gal(b1-4)GlcNAc
# Method in brief: as §1
# [9] = target: Fuc(a1-2)[GalNAc(a1-3)]Gal(b1-3)GlcNAc(b1-2)Man(a1-3)[Fuc(a1-2)[GalNAc(a1-3)]Gal(b1-3)GlcNAc(b1-2)Man(a1-6)]Man(b1-4)GlcNAc(b1-4)[Fuc(a1-6)]GlcNAc
# Method in brief: as §1
# [10] = target: Fuc(a1-2)[GalNAc(a1-3)]Gal(b1-4)GlcNAc(b1-6)GalNAc
# Method in brief: as §1
# [11] = target: Fuc(a1-2)[GalNAc(a1-3)]Gal(b1-4)[Fuc(a1-3)]GlcNAc
# Method in brief: as §1
# [12] = target: Fuc(a1-2)[GalNAc(a1-4)]Gal(b1-4)GlcNAc
# Method in brief: as §1
# [13] = target: Fuc(a1-2)[GalNAc(b1-3)]Gal
# Method in brief: as §1
# [14] = target: Fuc(a1-3)[Gal(b1-4)]GlcNAc(b1-2)Man(a1-3)[Fuc(a1-3)[Gal(b1-4)]GlcNAc(b1-2)Man(a1-6)]Man(b1-4)GlcNAc(b1-4)[Fuc(a1-6)]GlcNAc
# Method in brief: as §1
# [15] = target: Gal(a1-3)Gal(b1-3)GlcNAc
# Method in brief: as §1
# [16] = target: Gal(a1-3)Gal(b1-3)GlcNAc(b1-2)Man(a1-3)[Gal(a1-3)Gal(b1-3)GlcNAc(b1-2)Man(a1-6)]Man(b1-4)GlcNAc(b1-4)GlcNAc
# Method in brief: as §1
# [17] = target: Gal(a1-3)Gal(b1-3)GlcNAc(b1-6)GalNAc
# Method in brief: as §1
# [18] = target: Gal(a1-3)Gal(b1-4)GlcNAc(b1-6)GalNAc
# Method in brief: as §1
# [19] = target: Gal(b1-3)GlcNAc(b1-6)GalNAc
# Method in brief: as §1
# [20] = target: Gal(b1-3)GlcNAc(b1-6)[Gal(b1-3)]GalNAc
# Method in brief: as §1
# [21] = target: Gal(b1-3)[Fuc(a1-4)]GlcNAc
# Method in brief: as §1
# [22] = target: Gal6S(b1-3)GlcNAc6S
# Method in brief: as §1
# [23] = target: GalNAc(a1-3)Gal
# Method in brief: as §1
# [24] = target: GalNAc(b1-3)Gal
# Method in brief: as §1
# [25] = target: GalNAc(b1-3)Gal(a1-6)Gal(b1-4)Glc
# Method in brief: as §1
# [26] = target: GalNAc(b1-3)GlcNAc
# Method in brief: as §1
# [27] = target: GalNAc(b1-4)GlcNAc(b1-2)Man(a1-3)[GalNAc(b1-4)GlcNAc(b1-2)Man(a1-6)]Man(b1-4)GlcNAc(b1-4)GlcNAc
# Method in brief: as §1
# [28] = target: GalNAc6S(b1-4)GlcNAc
# Method in brief: as §1
# [29] = target: GlcNAc(a1-4)Gal(b1-4)GlcNAc(b1-3)Gal(b1-4)GlcNAc
# Method in brief: as §1
# [30] = target: GlcNAc(b1-2)[GlcNAc(b1-4)]Man(a1-3)[GlcNAc(b1-4)][GlcNAc(b1-2)[GlcNAc(b1-6)]Man(a1-6)]Man(b1-4)GlcNAc(b1-4)[Fuc(a1-6)]GlcNAc
# Method in brief: as §1
# [31] = target: Kdn(a2-6)Gal(b1-4)GlcNAc
# Method in brief: as §1
# [32] = target: Man(a1-2)Man(a1-2)Man(a1-6)[Man(a1-3)]Man
# Method in brief: as §1
# [33] = target: Man(a1-2)Man(a1-3)[Man(a1-2)Man(a1-6)]Man
# Method in brief: as §1
# [34] = target: Man(a1-3)[Man(a1-6)]Man(a1-6)[Man(a1-3)]Man
# Method in brief: as §1
# [35] = target: Man(a1-3)[Man(a1-6)]Man(b1-4)GlcNAc(b1-4)GlcNAc
# Method in brief: as §1
# [36] = target: Neu5Ac(a2-3)Gal(b1-3)GlcNAc(b1-4)Gal(b1-4)Glc
# Method in brief: as §1
# [37] = target: Neu5Ac(a2-3)Gal(b1-4)GlcNAc(b1-3)Gal(b1-4)GlcNAc(b1-3)Gal(b1-4)GlcNAc(b1-2)Man(a1-3)[Neu5Ac(a2-3)Gal(b1-4)GlcNAc(b1-3)Gal(b1-4)GlcNAc(b1-3)Gal(b1-4)GlcNAc(b1-2)Man(a1-6)]GalNAc
# Method in brief: as §1
# [38] = target: Neu5Ac(a2-3)Gal(b1-4)GlcNAc(b1-3)[Neu5Ac(a2-3)Gal(b1-4)GlcNAc(b1-6)]GalNAc
# Method in brief: as §1
# [39] = target: Neu5Ac(a2-6)Gal(b1-4)GlcNAc(b1-2)Man(a1-6)[Gal(b1-4)GlcNAc(b1-2)Man(a1-3)]Man(b1-4)GlcNAc(b1-4)GlcNAc
# Method in brief: as §1
# [40] = target: Neu5Ac(a2-8)Neu5Ac(a2-8)Neu5Ac(a2-3)Gal(b1-4)Glc
# Method in brief: as §1
# [41] = target: Neu5Gc(a2-8)Neu5Gc(a2-3)Gal(b1-4)GlcNAc(b1-3)Gal(b1-4)GlcNAc
# Method in brief: as §1
binder,measurement,setting,value
B1,glycan array binding signal (z-score),[1],1.86
same,glycan array binding signal (z-score),[2],-0.162
same,glycan array binding signal (z-score),[3],-0.382
same,glycan array binding signal (z-score),[4],2.93
same,glycan array binding signal (z-score),[5],0.18
same,glycan array binding signal (z-score),[6],-0.206
same,glycan array binding signal (z-score),[7],-0.435
same,glycan array binding signal (z-score),[8],-0.177
same,glycan array binding signal (z-score),[9],-0.305
same,glycan array binding signal (z-score),[10],6.29
same,glycan array binding signal (z-score),[11],-0.149
same,glycan array binding signal (z-score),[12],4.25
same,glycan array binding signal (z-score),[13],4.83
same,glycan array binding signal (z-score),[14],-0.51
same,glycan array binding signal (z-score),[15],4.04
same,glycan array binding signal (z-score),[16],0.993
same,glycan array binding signal (z-score),[17],7.58
same,glycan array binding signal (z-score),[18],5.86
same,glycan array binding signal (z-score),[19],6.01
same,glycan array binding signal (z-score),[20],-0.299
same,glycan array binding signal (z-score),[21],-0.306
same,glycan array binding signal (z-score),[22],1.2
same,glycan array binding signal (z-score),[23],2.65
same,glycan array binding signal (z-score),[24],5.2
same,glycan array binding signal (z-score),[25],4.68
same,glycan array binding signal (z-score),[26],3.33
same,glycan array binding signal (z-score),[27],0.004
same,glycan array binding signal (z-score),[28],4.98
same,glycan array binding signal (z-score),[29],-0.476
same,glycan array binding signal (z-score),[30],-0.586
same,glycan array binding signal (z-score),[31],-0.471
same,glycan array binding signal (z-score),[32],-0.33
same,glycan array binding signal (z-score),[33],-0.432
same,glycan array binding signal (z-score),[34],-0.272
same,glycan array binding signal (z-score),[35],-0.44
same,glycan array binding signal (z-score),[36],-0.22
same,glycan array binding signal (z-score),[37],-0.295
same,glycan array binding signal (z-score),[38],-0.163
same,glycan array binding signal (z-score),[39],-0.561
same,glycan array binding signal (z-score),[40],-0.569
same,glycan array binding signal (z-score),[41],-0.091
